# From PubChem BioAssay
# Several values for one entry are separate records, joined by “and”; a condition that tells them apart may be missing. Equal entries are not always repeated. Activity calls are given as the source filed them.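 How the source made its calls, unless noted: active means compounds whose cell count with miR-34 switched on is under 0.7 times the count with it off; inactive means the rest.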
# Experiments:
# [1] = hESC survival regulators, cell-based (AID 493140; call rule not given here;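 further: cells exposed to compounds for four days before counting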); conditions: human embryonic stem cell survival screen; stronger effect = higher value
# [2] = liver-stage malaria parasite growth inhibition, primary screen, cell-based, HepG2, luciferase luminescence, HepG2 viability (AID 624349; in the data active means parasite load remaining mostly below about 12%, no sharp cut-off; inactive means mostly above about 10%;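 further: 100% = mean of DMSO negative control wells on the same plate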); conditions: P. berghei liver stage in HepG2, luciferase luminescence, concentration not given here; parasite load remaining: stronger effect = lower value; viability: measured here: HepG2 viability without parasites
# [3] = stimulators of nuclear beta-catenin in C2C12, primary screen, imaging, WNT3A-conditioned medium, mouse C2C12, NPC library (AID 1117326; in the data active means nuclear beta-catenin stimulation mostly above about 4.2%, no sharp cut-off; inactive means mostly below about 10%); conditions: stronger effect = higher value
# [4] = stimulators of insulin release from INS-1E, primary screen, cell-based, 5 mM glucose, NPC library (AID 1117329;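 active means compound raises insulin release from rat beta cells at 5 mM glucose, no numeric limit stated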); conditions: rat INS-1E insulin secretion, at 10 µM, stronger effect = higher value
# [5] = growth inhibition of GSK3B-pretreated HCT116 cells – cell-based, CellTiter-Glo, 0.2 to 20 µM (AID 1117336;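 active means compounds lowering colon cancer cell viability after pretreatment blocking the GSK3B kinase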); conditions: HCT116 viability after GSK3B inhibitor, at 20 µM, stronger effect = higher value
# [6] = inhibition of endothelial tube formation, primary screen, imaging, VEGF stimulated, CD31 staining, tube area, NPC library (AID 1117340;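 active means compound that reduces growth-factor-driven endothelial tube area in a mixed cell culture, no cutoff stated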); conditions: VEGF-stimulated ADSC/ECFC co-culture, at 10 µM, stronger effect = higher value
# [7] = glucagon-like peptide 1 release enhancers, primary assay, NCI-H716 cell line, NPC library (AID 1117341;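 active means compound raises GLP1 secretion from the human gut endocrine cells, with no numeric limit stated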); conditions: NCI-H716 cells, at 10 µM, stronger effect = higher value
# [8] = HCT116 colon cancer cell growth inhibition, primary screen, CellTiter-Glo luminescence, NPC library (AID 1117342;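 active means compounds that lower survival of HCT116 colon cancer cells in the luminescence readout, no numeric limit stated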); conditions: at 20 µM (top of the series)
# [9] = CellTiter-Glo luminescent readout of SW480 viability loss, NPC library primary (AID 1117343;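 active means compounds that lower viability of the colon cancer cells in the luminescence readout, with no numeric limit stated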); conditions: CellTiter-Glo luminescence; at 20 µM (top of the series)
# [10] = decreased DLD-1 cellular survival, CellTiter-Glo luminescent readout, NPC compound collection, primary HTS (AID 1117346;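 active means compounds that lower survival of DLD-1 colon cancer cells in the luminescence readout, no cutoff given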); conditions: DLD-1 viability, CellTiter-Glo luminescence; at 20 µM (top of the series)
# [11] = differential killing of epithelial or mesenchymal cells, primary screen, imaging, PC-3E GFP, TEM4-18 mCherry, co-culture (AID 1345086;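 active means compounds killing one labelled cell type while sparing the other, by normalised counts and ratio limits, not self-fluorescent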;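 on all read-outs here: cells exposed to compound for 72 h before imaging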;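 on red/green cell ratio (normalised): normalised mesenchymal count divided by normalised epithelial count so high means epithelial killing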); conditions: imaging cell counts, at 1 µM; for red/green cell ratio (normalised): actives lie on both sides
# [12] = sensitizers of A549 cells to miR-34 induction, primary screen, imaging, A549 dox-inducible miR-34, nuclei and caspase counts (AID 1347080); conditions: A549 miR-34 inducible, Hoechst nuclei count, 48 h
# [13] = biological target: NAD(+) hydrolase SARM1 (Homo sapiens) (UniProt Q6SZW1); test: SARM1 TIR NADase inhibitors, cell lysate, NAD-Glo luminescence (AID 1508614;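 active means compound whose remaining NAD level is above about 45 nM, limit read from the data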); conditions: SAM-TIR HEK293T lysate NADase, at 1 µM, stronger effect = higher value
# NAD(+) hydrolase SARM1 (Homo sapiens), sequence (Q6SZW1 whole entry, looked up): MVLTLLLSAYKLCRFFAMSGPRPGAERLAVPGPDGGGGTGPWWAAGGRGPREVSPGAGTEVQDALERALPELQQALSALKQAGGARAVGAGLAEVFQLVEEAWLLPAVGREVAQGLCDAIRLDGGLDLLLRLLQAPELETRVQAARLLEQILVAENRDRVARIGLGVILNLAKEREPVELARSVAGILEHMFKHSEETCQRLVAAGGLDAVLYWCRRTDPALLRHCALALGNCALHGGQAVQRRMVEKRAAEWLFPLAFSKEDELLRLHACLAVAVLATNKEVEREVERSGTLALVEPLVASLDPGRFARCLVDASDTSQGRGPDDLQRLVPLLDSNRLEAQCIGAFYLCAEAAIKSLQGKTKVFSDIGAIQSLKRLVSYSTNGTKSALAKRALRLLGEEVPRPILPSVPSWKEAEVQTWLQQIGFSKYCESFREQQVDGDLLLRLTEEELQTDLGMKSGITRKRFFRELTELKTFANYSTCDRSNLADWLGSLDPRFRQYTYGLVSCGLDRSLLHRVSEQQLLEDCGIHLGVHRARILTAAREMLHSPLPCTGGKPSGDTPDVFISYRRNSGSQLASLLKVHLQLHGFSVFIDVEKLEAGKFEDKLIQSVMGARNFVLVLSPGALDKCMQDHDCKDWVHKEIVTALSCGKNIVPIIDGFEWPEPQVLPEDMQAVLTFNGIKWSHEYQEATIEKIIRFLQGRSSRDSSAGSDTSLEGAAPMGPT
# [14] = test system: Aerobactin synthetase IucA (Klebsiella pneumoniae, hypervirulent); test: IucA enzyme inhibition, biochemical, LOPAC library, absorbance readout (AID 1346212; call rule not given here;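 further: 100% = no compound wells and 0% = no enzyme wells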); conditions: IucA enzyme assay, absorbance (OD) readout; stronger effect = lower value;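 tested at 8 µM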
# [15] = biological target: Mitogen-activated protein kinase 7 (Homo sapiens) (UniProt Q13164); test: ERK5 transactivation activators in reporter cells, primary screen, cell-based, HTS (AID 1508626;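 active means luciferase signal above three times the same-plate solvent-only control wells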;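 further: luciferase driven by Gal4-ERK5 fusion binding five Gal4 sites before minimal TATA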); conditions: HeLa Gal4-ERK5 transactivation, 18 h, at 5 µM, stronger effect = higher value
# Mitogen-activated protein kinase 7 (Homo sapiens), sequence (Q13164 whole entry, looked up, the tested form may be a part): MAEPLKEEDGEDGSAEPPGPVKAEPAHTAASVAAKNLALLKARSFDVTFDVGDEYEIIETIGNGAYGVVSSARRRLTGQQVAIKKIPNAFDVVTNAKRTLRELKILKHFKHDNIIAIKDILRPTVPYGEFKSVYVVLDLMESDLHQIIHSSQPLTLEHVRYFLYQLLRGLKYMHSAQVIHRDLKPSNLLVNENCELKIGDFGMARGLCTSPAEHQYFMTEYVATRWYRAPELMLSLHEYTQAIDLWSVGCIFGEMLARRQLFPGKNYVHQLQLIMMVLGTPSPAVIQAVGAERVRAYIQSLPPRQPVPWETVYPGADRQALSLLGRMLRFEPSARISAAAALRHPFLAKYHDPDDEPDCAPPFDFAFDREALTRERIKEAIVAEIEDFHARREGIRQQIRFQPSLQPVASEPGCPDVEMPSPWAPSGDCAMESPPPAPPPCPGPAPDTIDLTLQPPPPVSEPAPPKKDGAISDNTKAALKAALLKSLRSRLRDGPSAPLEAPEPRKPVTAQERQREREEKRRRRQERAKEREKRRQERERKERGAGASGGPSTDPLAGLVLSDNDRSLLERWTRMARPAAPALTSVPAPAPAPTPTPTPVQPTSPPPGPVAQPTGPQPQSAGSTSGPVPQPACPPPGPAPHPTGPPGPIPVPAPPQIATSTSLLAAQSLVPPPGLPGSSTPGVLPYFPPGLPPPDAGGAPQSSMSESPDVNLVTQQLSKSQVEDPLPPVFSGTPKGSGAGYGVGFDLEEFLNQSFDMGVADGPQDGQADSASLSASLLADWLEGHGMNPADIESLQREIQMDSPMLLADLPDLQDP
# [16] = survival rescue of mitochondrial mutant cells in low glucose, primary screen, MELAS cybrids, Rieske KO mouse fibroblasts, CellTiter-Glo (AID 1508586;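 active means mean z-score across replicates of 1.96 or higher in either the MELAS or the Rieske mutant cell line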;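 further: z relative to plate mean and SD of compound and empty wells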)
# [17] = viability rescue of complex I mutant cybrids, primary screen, cell-based, galactose medium, ATP luminescence (AID 1645843;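 active means z-score of at least 1.8 in each of two replicates, scored against plate mean and spread of sample wells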;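 further: positive z means more ATP and so rescue of galactose-driven cybrid death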); conditions: complex I mutant cybrid cells, 72 h, stronger effect = higher value
# [18] = measured here: epithelial PC-3E GFP cell survival
# [19] = measured here: mesenchymal TEM4-18 mCherry cell survival
# [20] = measured here: relative caspase fold change +Dox/-Dox
# [21] = measured here: total cells with miR-34 induction, stronger effect = lower value
# [22] = measured here: total cells without miR-34 induction
# [23] = MELAS cybrid survival, CellTiter-Glo 48 h, stronger effect = higher value
# [24] = Rieske KO mouse fibroblast survival, CellTiter-Glo 72 h
compound,measurement,setting,value
COP(=O)(OC)C(O)C(Cl)(Cl)Cl (stereo not drawn),survival,[1],17.5 (inactive)
same,parasite load remaining,[2],19.7% (inactive) and 127% (inactive)
same,viability,[2],48.9% and 90.6%
same,nuclear beta-catenin stimulation,[3]; at 10 µM,-1.9% (inactive)
same,nuclear beta-catenin stimulation,"[3]; stimulation, at 2 µM",0.4%
same,insulin secretion stimulation,[4],0.2% (inactive)
same,viability decrease,[5],2.4% (inactive)
same,tube area decrease,[6],5.8% (inactive)
same,GLP1 secretion stimulation,[7],-3.2% (inactive)
same,inhibition of viability,[8],-44.1% (inactive)
same,viability decrease (inhibition),[9],1.6% (inactive)
same,viability decrease (inhibition),[10],-13.3% (inactive)
same,red/green cell ratio (normalised),[11],0.95 (inactive)
same,normalised cell number,[11]; [18],0.96
same,normalised cell number,[11]; [19],0.91
same,fold change,[12]; stronger effect = lower value,0.918 (inactive)
same,fold change,[12]; [20],1.24
same,cell count,[12]; [21],8320
same,cell count,[12]; [22],9070
same,remaining NAD,[13],10 nM (inactive)
C[N+]1(C)[C@@H]2CC[C@H]1CC(OC(=O)C(CO)c1ccccc1)C2 (stereo partly drawn),nuclear beta-catenin stimulation,[3]; at 10 µM,0.5% (inactive)
same,nuclear beta-catenin stimulation,"[3]; stimulation, at 2 µM",-0.7%
same,insulin secretion stimulation,[4],3.3% (inactive)
same,viability decrease,[5],-5.8% (inactive)
same,tube area decrease,[6],-7.8% (inactive)
same,GLP1 secretion stimulation,[7],2.8% (inactive)
same,inhibition of viability,[8],12.1% (inactive)
same,viability decrease (inhibition),[9],-13.2% (inactive)
same,viability decrease (inhibition),[10],13.1% (inactive)
same,remaining activity,[14],93.2% (inactive)
same,remaining NAD,[13],10 nM (inactive)
same,luciferase signal,[15],60 AU (inactive)
CC(=O)[C@H]1CC[C@H]2[C@@H]3CC[C@H]4C[C@H](O)CC[C@]4(C)[C@H]3C(=O)C[C@]12C,survival,[1],20.1 (inactive)
same,parasite load remaining,[2],70.8% (inactive)
same,viability,[2],72.4%
same,nuclear beta-catenin stimulation,[3]; at 10 µM,0.5% (inactive)
same,nuclear beta-catenin stimulation,"[3]; stimulation, at 2 µM",-0.7%
same,insulin secretion stimulation,[4],3.1% (inactive)
same,viability decrease,[5],28% (inactive)
same,tube area decrease,[6],-23.1% (inactive)
same,GLP1 secretion stimulation,[7],-1.7% (inactive)
same,inhibition of viability,[8],41.1% (inactive)
same,viability decrease (inhibition),[9],67.8% (active)
same,viability decrease (inhibition),[10],19.9% (inactive)
same,remaining activity,[14],112% (inactive)
same,fold change,[12]; stronger effect = lower value,1.12 (inactive) and 0.844 (inactive)
same,fold change,[12]; [20],0.8 and 0.773
same,cell count,[12]; [21],11000 and 8700
same,cell count,[12]; [22],9770 and 10300
same,z-score,[16]; [23],0.566 (inactive)
same,z-score,[16]; [24],0.0524
same,z-score,[17],-0.315 (inactive)
CN1[C@@H]2CC[C@H]1CC(OC(=O)c1cc(Cl)cc(Cl)c1)C2 (stereo partly drawn),nuclear beta-catenin stimulation,[3]; at 10 µM,5.5% (inactive)
same,nuclear beta-catenin stimulation,"[3]; stimulation, at 2 µM",3.7%
same,insulin secretion stimulation,[4],14.4% (inactive)
same,viability decrease,[5],59.7% (active)
same,tube area decrease,[6],2.2% (inactive)
same,GLP1 secretion stimulation,[7],13.6% (inactive)
same,inhibition of viability,[8],87.1% (active)
same,viability decrease (inhibition),[9],63.5% (active)
same,viability decrease (inhibition),[10],85.1% (active)
same,remaining activity,[14],96.1% (inactive)
O=C1NCN(c2ccccc2)C12CCN(CC1COc3ccccc3O1)CC2 (stereo not drawn),parasite load remaining,[2],34.8% (inactive)
same,viability,[2],103%
same,nuclear beta-catenin stimulation,[3]; at 10 µM,-0.5% (inactive)
same,nuclear beta-catenin stimulation,"[3]; stimulation, at 2 µM",0.8%
same,insulin secretion stimulation,[4],1.2% (inactive)
same,viability decrease,[5],-65.9% (inactive)
same,tube area decrease,[6],5.4% (inactive)
same,GLP1 secretion stimulation,[7],0.9% (inactive)
same,inhibition of viability,[8],17.3% (inactive)
same,viability decrease (inhibition),[9],28.7% (inactive)
same,viability decrease (inhibition),[10],3.2% (inactive)
same,remaining activity,[14],93.6% (inactive)
same,fold change,[12]; stronger effect = lower value,1.02 (inactive) and 0.89 (inactive) and 0.887 (inactive)
same,fold change,[12]; [20],1.92 and 0.981 and 1.04
same,cell count,[12]; [21],9490 and 8620 and 9600
same,cell count,[12]; [22],9350 and 9690 and 10800
same,z-score,[16]; [23],0.415 (inactive)
same,z-score,[16]; [24],1.51
same,z-score,[17],0.48 (inactive) and 0.105 (inactive) and 0.78 (inactive)
O=c1n(Cl)c(=O)n(Cl)c(=O)n1Cl,nuclear beta-catenin stimulation,[3]; at 10 µM,-0.9% (inactive)
same,nuclear beta-catenin stimulation,"[3]; stimulation, at 2 µM",-0.3%
same,insulin secretion stimulation,[4],1.5% (inactive)
same,viability decrease,[5],-15.4% (inactive)
same,tube area decrease,[6],16.7% (inactive)
same,GLP1 secretion stimulation,[7],0.8% (inactive)
same,inhibition of viability,[8],13.9% (inactive)
same,viability decrease (inhibition),[9],11.6% (inactive)
same,viability decrease (inhibition),[10],-0.1% (inactive)
same,red/green cell ratio (normalised),[11],0.94 (inactive)
same,normalised cell number,[11]; [18],1.07
same,normalised cell number,[11]; [19],1
same,fold change,[12]; stronger effect = lower value,0.97 (inactive)
same,fold change,[12]; [20],1.18
same,cell count,[12]; [21],8670
same,cell count,[12]; [22],8940
same,remaining NAD,[13],10 nM (inactive)
